According to the supplement of paper PMC10849652:
The full data set covers some 7,900 targets. This sample favours those with a hit. About 0.6% of all pairs of compound and target were hits.

What was measured:
Experiment in all cases: log2 fold change, soluble protein after heating vs DMSO (PISA); higher = thermal stabilisation; K562 cells, 10 uM, 30 min; active = over 0.2 and 3.5 SD of the protein, either way, in both replicates (recomputed)
[1] = compound: C1=CC=C(C=C1)[C@H](COC2=CC3=C(C=C2)NC(=O)N3)NC(=O)C4=CC=CN(C4=O)CC5=CC(=C(C=C5)F)F
Outline: (§1)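 Soluble protein was quantified by TMTpro 16plex LC-MS/MS after channel sums were equalised. It was obtained as the supernatant after 21,000xg for 90 min from pooled aliquots of K562 cells (2×10^6 cells/mL, 10 μM compound, 30 min) heated for 3 min across 48°C-58°C and extracted in PBS with 0.5% NP-40 at 4°C. Thermal stability values are relative to control samples and come from duplicates. They are given as log2 fold changes.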

[2] = compound: CC1=C(SC2=C1C(=N[C@H](C3=NN=C(N32)C)CC(=O)N)C4=CC=C(C=C4)Cl)C
Outline: as §1

[3] = compound: CC1=C2C(=CC=C1)N=C(N(C2=O)C3=CC=CC=C3C)CN4C=NC5=C(N=CN=C54)N
Outline: as §1

[4] = compound: Cc1sc2c(c1C)C(c1ccc(Cl)cc1)=N[C@@H](CC(=O)OC(C)(C)C)c1nnc(C)n1-2
Outline: as §1

[5] = compound: c1ccc([C@@H]2C[C@H]2NC2CCNCC2)cc1
Outline: as §1

Measured: log2 fold change

PSMC2 (UniProt P35998)
Sequence of UniProt P35998 (P35998 whole entry, looked up): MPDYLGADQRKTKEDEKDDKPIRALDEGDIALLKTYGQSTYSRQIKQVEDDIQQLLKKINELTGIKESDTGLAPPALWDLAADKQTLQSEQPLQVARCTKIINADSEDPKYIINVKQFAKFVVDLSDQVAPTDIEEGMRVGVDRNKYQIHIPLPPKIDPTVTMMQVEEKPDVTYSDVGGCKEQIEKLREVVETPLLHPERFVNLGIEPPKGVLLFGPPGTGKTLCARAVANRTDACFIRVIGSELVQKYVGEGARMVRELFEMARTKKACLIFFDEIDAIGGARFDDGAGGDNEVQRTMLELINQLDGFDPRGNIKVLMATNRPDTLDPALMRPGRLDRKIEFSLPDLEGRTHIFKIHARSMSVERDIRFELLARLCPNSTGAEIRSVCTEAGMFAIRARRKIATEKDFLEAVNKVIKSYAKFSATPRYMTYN
inactive: [1] 0.031 | [2] -0.085 | [3] -0.092 | [4] 0.002 | [5] 0.001

POLR3B (UniProt Q9NW08)
Sequence of UniProt Q9NW08 (Q9NW08 whole entry, looked up): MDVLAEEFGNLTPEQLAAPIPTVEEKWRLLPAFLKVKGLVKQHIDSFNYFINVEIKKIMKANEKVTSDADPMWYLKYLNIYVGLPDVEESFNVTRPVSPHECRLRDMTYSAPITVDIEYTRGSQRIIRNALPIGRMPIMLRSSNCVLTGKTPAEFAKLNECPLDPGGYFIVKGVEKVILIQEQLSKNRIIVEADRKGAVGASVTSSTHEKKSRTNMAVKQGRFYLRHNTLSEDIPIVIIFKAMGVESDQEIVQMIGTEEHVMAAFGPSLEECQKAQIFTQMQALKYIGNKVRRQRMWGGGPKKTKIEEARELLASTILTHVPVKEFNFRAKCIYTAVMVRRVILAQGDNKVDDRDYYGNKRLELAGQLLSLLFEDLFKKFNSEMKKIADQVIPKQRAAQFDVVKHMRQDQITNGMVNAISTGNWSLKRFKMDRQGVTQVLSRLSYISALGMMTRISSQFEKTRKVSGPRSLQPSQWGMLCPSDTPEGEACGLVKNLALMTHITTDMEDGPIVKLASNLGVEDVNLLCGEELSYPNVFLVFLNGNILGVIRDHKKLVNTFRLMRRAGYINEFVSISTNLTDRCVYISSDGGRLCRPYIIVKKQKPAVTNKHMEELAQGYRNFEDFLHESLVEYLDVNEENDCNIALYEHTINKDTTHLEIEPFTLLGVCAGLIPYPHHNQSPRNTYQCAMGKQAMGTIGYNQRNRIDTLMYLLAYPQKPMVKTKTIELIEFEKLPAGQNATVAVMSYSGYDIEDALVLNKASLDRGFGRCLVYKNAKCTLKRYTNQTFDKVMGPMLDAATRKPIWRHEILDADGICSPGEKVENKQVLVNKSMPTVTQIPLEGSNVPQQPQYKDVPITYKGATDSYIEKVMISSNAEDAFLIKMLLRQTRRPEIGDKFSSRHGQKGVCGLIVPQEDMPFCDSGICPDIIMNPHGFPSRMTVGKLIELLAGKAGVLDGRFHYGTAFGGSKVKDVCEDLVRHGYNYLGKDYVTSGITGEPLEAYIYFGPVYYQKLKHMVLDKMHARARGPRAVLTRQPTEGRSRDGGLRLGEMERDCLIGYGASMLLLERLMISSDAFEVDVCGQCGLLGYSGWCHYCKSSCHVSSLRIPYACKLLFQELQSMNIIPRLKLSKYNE
inactive: [1] -0.035 | [2] -0.02 | [3] 0.078 | [4] 0.04 | [5] -0.046

PGM3 isoform 4 (UniProt O95394)
inactive: [1] -0.082 | [2] 0.039 | [3] 0.066 | [4] 0.012 | [5] -0.088

PSMD8 (UniProt P48556)
inactive: [1] 0.014 | [2] -0.07 | [3] -0.01 | [4] -0.001 | [5] 0.071

PRKCE (UniProt Q02156)
Sequence of UniProt Q02156 (Q02156 whole entry, looked up): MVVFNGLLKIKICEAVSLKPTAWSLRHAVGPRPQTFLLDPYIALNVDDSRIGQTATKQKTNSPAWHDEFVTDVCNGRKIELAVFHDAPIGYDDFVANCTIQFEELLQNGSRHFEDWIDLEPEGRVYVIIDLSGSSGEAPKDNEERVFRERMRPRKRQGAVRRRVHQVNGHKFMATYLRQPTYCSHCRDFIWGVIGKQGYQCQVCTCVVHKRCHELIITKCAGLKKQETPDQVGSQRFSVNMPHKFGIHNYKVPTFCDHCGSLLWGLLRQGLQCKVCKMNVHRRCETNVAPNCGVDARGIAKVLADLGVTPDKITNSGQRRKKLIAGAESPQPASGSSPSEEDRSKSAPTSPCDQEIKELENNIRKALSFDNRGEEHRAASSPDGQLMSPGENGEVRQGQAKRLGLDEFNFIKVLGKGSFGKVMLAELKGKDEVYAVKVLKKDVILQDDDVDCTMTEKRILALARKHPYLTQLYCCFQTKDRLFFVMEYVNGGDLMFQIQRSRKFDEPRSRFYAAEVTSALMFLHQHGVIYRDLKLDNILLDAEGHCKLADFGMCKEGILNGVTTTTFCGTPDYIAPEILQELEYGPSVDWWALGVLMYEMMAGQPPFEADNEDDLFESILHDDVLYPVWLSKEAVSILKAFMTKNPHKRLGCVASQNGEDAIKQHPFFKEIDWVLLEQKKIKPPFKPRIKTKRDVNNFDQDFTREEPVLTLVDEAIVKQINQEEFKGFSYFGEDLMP
inactive: [1] -0.065 | [2] 0.033 | [3] 0.071 | [4] 0.018 | [5] 0

PI4K2B (UniProt Q8TCG2)
inactive: [1] 0.007 | [2] 0.031 | [3] 0.065 | [4] 0.024 | [5] -0.041

PTPMT1 (UniProt Q8WUK0)
inactive: [1] -0.019 | [2] 0.086 | [3] 0.029 | [4] 0.066 | [5] 0.01

PI4K2A (UniProt Q9BTU6)
inactive: [1] 0.015 | [2] 0.043 | [3] 0.064 | [4] -0.004 | [5] 0.013

PXK (UniProt Q7Z7A4)
Sequence of UniProt Q7Z7A4 (Q7Z7A4 whole entry, looked up): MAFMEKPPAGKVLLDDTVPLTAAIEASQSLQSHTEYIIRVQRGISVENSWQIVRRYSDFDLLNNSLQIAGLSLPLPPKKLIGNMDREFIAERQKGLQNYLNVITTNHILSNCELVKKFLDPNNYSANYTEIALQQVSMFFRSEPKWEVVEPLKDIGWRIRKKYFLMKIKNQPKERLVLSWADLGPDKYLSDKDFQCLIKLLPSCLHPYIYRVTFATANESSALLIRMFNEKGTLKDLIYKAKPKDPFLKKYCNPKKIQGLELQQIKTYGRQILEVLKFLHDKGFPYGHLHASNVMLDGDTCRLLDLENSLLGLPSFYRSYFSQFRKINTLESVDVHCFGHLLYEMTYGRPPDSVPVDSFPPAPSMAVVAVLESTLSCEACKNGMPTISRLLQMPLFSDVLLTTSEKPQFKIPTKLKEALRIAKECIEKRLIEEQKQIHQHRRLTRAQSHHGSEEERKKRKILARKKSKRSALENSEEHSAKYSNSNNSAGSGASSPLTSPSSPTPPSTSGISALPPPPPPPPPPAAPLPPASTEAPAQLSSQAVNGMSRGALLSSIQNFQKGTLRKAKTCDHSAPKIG
inactive: [1] -0.015 | [2] 0.04 | [3] 0.098 | [4] 0.011 | [5] -0.045

PDLIM7 (UniProt Q9NR12)
Sequence of UniProt Q9NR12 (Q9NR12 whole entry, looked up): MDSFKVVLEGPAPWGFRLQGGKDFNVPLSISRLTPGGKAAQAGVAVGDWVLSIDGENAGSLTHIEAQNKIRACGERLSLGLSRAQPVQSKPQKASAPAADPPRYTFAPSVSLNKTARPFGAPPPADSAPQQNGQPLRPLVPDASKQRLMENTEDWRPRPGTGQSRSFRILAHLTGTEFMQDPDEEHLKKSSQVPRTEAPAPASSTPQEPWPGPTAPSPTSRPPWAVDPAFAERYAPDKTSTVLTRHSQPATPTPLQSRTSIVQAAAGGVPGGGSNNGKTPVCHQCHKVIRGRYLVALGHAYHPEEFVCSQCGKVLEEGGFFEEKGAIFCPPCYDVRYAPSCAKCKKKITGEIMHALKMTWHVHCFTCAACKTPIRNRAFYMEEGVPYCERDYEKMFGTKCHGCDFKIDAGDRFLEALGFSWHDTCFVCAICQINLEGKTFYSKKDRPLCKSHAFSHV
inactive: [1] -0.04 | [2] 0.044 | [3] 0.092 | [4] -0.023 | [5] -0.011

PTPA (UniProt A6PVN8)
inactive: [1] 0.011 | [2] 0.011 | [3] 0.001 | [4] -0.015 | [5] 0.148

PTTG1 (UniProt O95997)
Sequence of UniProt O95997 (O95997 whole entry, looked up): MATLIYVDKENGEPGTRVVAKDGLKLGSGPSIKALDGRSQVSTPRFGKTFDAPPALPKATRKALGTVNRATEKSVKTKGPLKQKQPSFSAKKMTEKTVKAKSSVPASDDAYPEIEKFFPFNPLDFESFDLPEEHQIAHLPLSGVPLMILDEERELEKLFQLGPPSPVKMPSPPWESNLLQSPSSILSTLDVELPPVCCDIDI
inactive: [1] -0.005 | [2] 0.003 | [3] 0.014 | [4] 0.004 | [5] 0.011

POLR2M (UniProt P0CAP2)
Sequence of UniProt P0CAP2 (P0CAP2 whole entry, looked up): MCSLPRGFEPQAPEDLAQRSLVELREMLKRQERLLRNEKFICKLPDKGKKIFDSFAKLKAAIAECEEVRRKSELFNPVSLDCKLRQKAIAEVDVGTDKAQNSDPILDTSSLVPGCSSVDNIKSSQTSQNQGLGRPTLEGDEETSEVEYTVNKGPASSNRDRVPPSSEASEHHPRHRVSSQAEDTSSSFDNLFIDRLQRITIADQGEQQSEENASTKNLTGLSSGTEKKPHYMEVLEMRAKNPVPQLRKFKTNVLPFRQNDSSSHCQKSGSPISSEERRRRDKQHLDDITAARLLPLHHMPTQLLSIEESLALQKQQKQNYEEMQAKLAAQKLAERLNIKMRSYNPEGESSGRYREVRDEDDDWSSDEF
inactive: [1] -0.021 | [2] 0.096 | [3] 0.045 | [4] 0.004 | [5] -0.062

PSMD12 (UniProt O00232)
Sequence of UniProt O00232 (O00232 whole entry, looked up): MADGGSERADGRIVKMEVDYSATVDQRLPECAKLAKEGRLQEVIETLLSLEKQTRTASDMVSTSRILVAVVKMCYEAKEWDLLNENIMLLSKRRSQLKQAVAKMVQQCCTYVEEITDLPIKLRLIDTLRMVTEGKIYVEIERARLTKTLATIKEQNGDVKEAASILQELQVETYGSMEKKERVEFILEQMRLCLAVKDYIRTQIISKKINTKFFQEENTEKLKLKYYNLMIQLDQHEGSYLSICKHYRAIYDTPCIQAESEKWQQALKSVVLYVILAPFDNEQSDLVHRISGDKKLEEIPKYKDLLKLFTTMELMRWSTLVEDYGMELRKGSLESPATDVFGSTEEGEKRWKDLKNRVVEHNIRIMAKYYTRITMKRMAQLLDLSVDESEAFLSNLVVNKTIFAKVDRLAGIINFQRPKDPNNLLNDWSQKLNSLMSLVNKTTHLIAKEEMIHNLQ
inactive: [1] 0.021 | [2] -0.063 | [3] -0.066 | [4] -0.045 | [5] -0.009

PRPF38B (UniProt Q5VTL8)
Sequence of UniProt Q5VTL8 (Q5VTL8 whole entry, looked up): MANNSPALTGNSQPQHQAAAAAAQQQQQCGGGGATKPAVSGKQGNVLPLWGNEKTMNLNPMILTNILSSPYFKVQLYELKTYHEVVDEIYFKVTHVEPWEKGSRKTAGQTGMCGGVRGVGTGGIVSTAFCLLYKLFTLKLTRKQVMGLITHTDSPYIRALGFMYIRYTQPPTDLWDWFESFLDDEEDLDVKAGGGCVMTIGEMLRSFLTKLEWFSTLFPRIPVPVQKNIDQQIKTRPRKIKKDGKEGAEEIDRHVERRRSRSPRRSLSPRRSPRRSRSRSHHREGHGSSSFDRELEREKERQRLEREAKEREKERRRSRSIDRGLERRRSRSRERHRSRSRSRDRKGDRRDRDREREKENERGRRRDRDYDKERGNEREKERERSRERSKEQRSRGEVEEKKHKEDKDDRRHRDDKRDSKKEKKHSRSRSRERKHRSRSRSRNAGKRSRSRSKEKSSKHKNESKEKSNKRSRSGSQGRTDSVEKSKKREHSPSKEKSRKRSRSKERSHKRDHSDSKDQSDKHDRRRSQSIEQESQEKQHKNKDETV
inactive: [1] 0.038 | [2] 0.066 | [3] 0.052 | [4] 0.056 | [5] 0.032
